Screening data from PubChem.
CYP2C9 inhib: inhibitors of human CYP2C9; P11712; CYP2C9 Supersomes, luciferin-H conversion, luminescence; 96,000 compounds, 20% hits; inhibition, % at 5 µM;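 active = blocking of liver enzyme CYP2C9 beyond about 50% at 5 µM, limit read from the data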
Target sequence (P11712 whole entry, looked up): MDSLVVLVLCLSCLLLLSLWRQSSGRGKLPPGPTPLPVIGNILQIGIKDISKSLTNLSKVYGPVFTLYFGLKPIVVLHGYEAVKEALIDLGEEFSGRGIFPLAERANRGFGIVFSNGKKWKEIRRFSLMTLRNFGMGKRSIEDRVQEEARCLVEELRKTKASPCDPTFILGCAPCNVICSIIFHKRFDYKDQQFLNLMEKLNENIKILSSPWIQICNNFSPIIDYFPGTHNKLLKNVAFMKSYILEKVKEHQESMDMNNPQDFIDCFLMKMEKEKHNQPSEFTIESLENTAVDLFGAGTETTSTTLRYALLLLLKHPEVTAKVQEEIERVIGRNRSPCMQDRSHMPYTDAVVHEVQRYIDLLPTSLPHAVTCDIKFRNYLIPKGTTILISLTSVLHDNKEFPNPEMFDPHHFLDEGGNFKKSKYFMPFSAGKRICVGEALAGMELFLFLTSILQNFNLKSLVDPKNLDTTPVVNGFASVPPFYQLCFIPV
PostGolgi yeast: growth inhibition of a yeast mutant, post-Golgi transport screen; post-Golgi transport phenotypic cell assay; inhibition, % at 10 µM; 98,000 compounds, 0.9% hits; AID 739;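 also: yeast cells grown in 1536-well plates; yeast grown about 18 h at 30C before absorbance read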
CYP2C19 activ: activators of human cytochrome P450 2C19; P33261; recombinant CYP2C19, luciferin-H EGE luminescence; stronger effect = higher value; 0 = fully inhibited enzyme, 1 = untreated enzyme; activation factor at 5 µM; 96,000 tested, under 10 active; AID 1025;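 active = activation factor of at least 2 at 5 µM in the primary screen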;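 also: 0 = wells with 2.5 mM tranylcypromine and 1 = vehicle-only wells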
CYP2C9 activ: CYP2C9 (human) activation; P11712; recombinant CYP2C9, luciferin-H conversion, luminescence; stronger effect = higher value; factor 1 = untreated enzyme, 0 = blocked; activation factor at 5 µM; 96,000 compounds, 1.4% hits;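 active = activation factor of 2 or more for CYP2C9 at a 5 µM dose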;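 also: 0 = sulfaphenazole-blocked wells and 1 = vehicle-only wells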
CYP2C19 inhib: inhibitors of human CYP2C19; AID 778; CYP2C19 Supersomes, luciferin-H EGE luminescence, 30 min; P33261; 96,000 compounds, 21% hits; inhibition, % at 5 µM;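 active = CYP2C19 inhibition above a set limit at 5 µM in the primary screen, cut at about 50% in these data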;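 also: plate controls were negative control wells for no effect and 2.5 mM tranylcypromine positive control for full effect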
PostGolgi ctrl: growth of the yeast control strain, post-Golgi counter-screen. 98,000 compounds, 5% hits. efflux-deficient yeast background strain, growth absorbance A615, 16 h. inhibition, % at 10 µM
* marks the source's active call; other numbers are inactive results; nt = no result shown. Most compounds without a hit are left out; they make up all but 32% or so of the library. Rule as the data show it, unless noted: active = inhibition above about 30%; inactive = the rest.

SMILES | CYP2C9 inhib | PostGolgi yeast | CYP2C19 activ | CYP2C9 activ | CYP2C19 inhib | PostGolgi ctrl
CC1CCCCC1NC1=NCCS1 (stereo not given) | 3 | 14 | 0.8 | 1 | 18 | 11
CC1=C(C(=O)OCc2ccccc2)C(c2ccc(C)o2)C2=C(CCCC2=O)N1 (stereo not given) | 70* | -4 | 0.3 | 0.3 | 69* | 4
N#Cc1nc(Cc2ccccc2)oc1NCc1ccccc1Cl | 56* | 17 | 0.4 | 0.4 | 63* | 46*
Cc1ncc([N+](=O)[O-])n1CC(=O)NCc1ccccc1 | 10 | -2 | 1 | 0.9 | 1 | 0
CC(C)(C)c1ccc(-c2nnc(SCCN3C(=O)c4ccccc4C3=O)o2)cc1 | 84* | -3 | 0.2 | 0.2 | 78* | 33*
CC(CP(=O)(O)O)NC(=O)Cc1ccccc1 (stereo not given) | -22 | 3 | 1.1 | 1.2 | -10 | 4
CCCCN(C)C(=O)c1cc2cc3ccc(OC)cc3nc2s1 | 53* | -5 | 0.4 | 0.5 | 56* | 29
Cc1ccc2c(c1)N(CC(=O)NCc1cccs1)C(=O)C(C)O2 (stereo not given) | -25 | 2 | 0.5 | 1.2 | 47 | 2
Cc1nc(P(=O)(c2ccccc2)c2ccccc2)c(N2CCOCC2)o1 | 26 | 2 | 1 | 0.7 | 0 | 1
COc1ccc(N(Cc2ccccc2)C(=O)c2ccccc2[N+](=O)[O-])cc1 | 19 | 4 | 0.4 | 0.8 | 61* | 1
CCN(C(=O)c1c(C)cc(=O)oc1C)c1ccc2c(c1)OCO2 | 0 | 19 | 0.8 | 1 | 17 | 1
O=C(CSc1nncs1)NC(=O)NCc1ccccc1 | 5 | 5 | 0.6 | 0.9 | 38 | -1
CN(C(=O)c1ccncc1)c1nnc(-c2cccnc2)s1 | 100* | 5 | 0.1 | 0 | 93* | 4
COc1ccccc1NC(=O)N1CCN(c2cc(-c3ccccc3)nc3ncnn23)CC1 | 20 | 8 | 0.7 | 0.8 | 33 | 12
Brc1ccccc1-c1nnc(CSc2nnc3sc4ccccc4n23)o1 | 24 | 1 | 0.2 | 0.8 | 79* | -1
O=C1c2ccccc2NC(c2ccc(Cl)cc2Cl)N1Cc1ccccc1 (stereo not given) | 14 | 12 | 1 | 0.9 | 3 | 36*
Cc1cc(N2CCC(C(N)=O)CC2)nc(-c2ccccc2)n1 | 53* | -3 | 1.1 | 0.5 | -6 | 7
C=CCn1c(Cc2cccs2)nnc1SCC(=O)c1cccc(Br)c1 | 34 | 1 | 0.4 | 0.7 | 62* | 6
COc1ccc(C(=O)NCCn2cc(SCC(=O)Nc3cc(C)on3)c3ccccc32)cc1OC | 45 | -4 | 0.4 | 0.6 | 56* | -6
CCC(CC)C(=O)Nc1cc(C(=O)NCCc2ccccc2)ccc1Cl | 46 | 5 | 0.7 | 0.5 | 31 | 10
O=C1CCCC2=C1C(c1ccsc1)CC(=O)N2c1ccccc1 (stereo not given) | 32 | -8 | 0.6 | 0.7 | 38 | -9
CCOc1nc(-c2ccccc2)ccc1-c1noc(COc2ccccc2)n1 | 80* | 1 | 0.4 | 0.2 | 60* | 6
CC(CCc1ccccc1)NC(=O)CSc1nccc(=O)[nH]1 (stereo not given) | 20 | -4 | 1.2 | 0.8 | -16 | 1
Cc1[nH]nc(-c2ccc(O)c(C)c2O)c1Oc1ccccc1 | 100* | 2 | 0 | 0 | 100* | 38*
O=C(O)CNC1=NCCC1 | -15 | nt | 1.2 | 1.1 | -20 | nt
SMILES | CYP2C9 inhib | PostGolgi yeast | CYP2C19 activ | CYP2C9 activ | CYP2C19 inhib | PostGolgi ctrl
O=c1cc(N2CCCCC2)c(-c2ccccc2)nn1Cc1cccc(Cl)c1 | 20 | -4 | 0.7 | 0.8 | 27 | 31*
C=CCN(c1ccc(C(=O)NC(C)C)cc1)S(C)(=O)=O | 6 | 15 | 1 | 0.9 | -3 | -1
COc1ccccc1N1CCN(C(=O)c2cc(-c3ccc(C)cc3)on2)CC1 | 41 | -2 | 0.8 | 0.6 | 19 | 25
O=C(O)CSc1nc2ccccc2c(=O)[nH]1 | -9 | -1 | 1.1 | 1.1 | -7 | 4
C=CCOC(=O)C1=C(C)NC(SCC(=O)NC(=O)OCC)=C(C#N)C1c1cccnc1 (stereo not given) | 92* | 3 | 0.1 | 0.1 | 87* | 3
COc1ccc(CNC(=O)c2csc(Cc3ccccc3)n2)cc1 | 59* | -3 | 0.1 | 0.4 | 88* | 22
N#Cc1ccccc1OCC(=O)Nc1c(C(=O)C2CC2)oc2ccccc12 | 38 | -2 | 0.8 | 0.6 | 23 | 5
Cc1ccc2nc(-c3ccc(N4C(=O)CC(N5CCCC(C)C5)C4=O)cc3)sc2c1 (stereo not given) | -23 | -2 | 1.2 | 1.2 | -22 | 6
CCOc1ccc(OCc2ccc(C(=O)O)o2)cc1 | 30 | 1 | 0.3 | 0.7 | 70* | -3
COC(=O)CNC(=O)CCCCC(=O)NCC(=O)OC | -14 | -4 | 1.1 | 1.1 | -14 | 1
O=C1OCCC1Sc1nc2ccccc2n1Cc1ccccc1 (stereo not given) | 55* | -7 | 0.2 | 0.5 | 82* | 28
CC(C)(C)c1nnc2sc(SCC(=O)c3cccs3)nn2c1=O | 96* | -2 | 0.7 | 0 | 26 | 9
COC(=O)C1=C(N)N(c2ccc(F)cc2)C2=C(C(=O)CCC2)C1c1ccc2c(c1)OCO2 (stereo not given) | -6 | 19 | 1.1 | 1.1 | -9 | 5
Cc1nc2nc(SCC(=O)N3CCOCC3)nn2c(C)c1Cc1c(F)cccc1Cl | 53* | -22 | 0.8 | 0.5 | 18 | 4
Cc1cc(C)c(NC(=O)C(C)c2cccc(C(=O)c3ccccc3)c2)c(C)c1 (stereo not given) | 73* | 14 | 0.3 | 0.3 | 72* | 5
Cc1ccc(S(=O)(=O)Nc2cccc(/C=C/C(=O)O)c2)cc1 | 2 | 11 | 1 | 1 | 2 | 3
COC(=O)c1sc2ccccc2c1C(=O)OC | nt | 1 | nt | nt | nt | 13
CCOc1ccc(C(=O)Nc2cnn(Cc3ccc(Cl)c(Cl)c3)c2)cc1 | 20 | 8 | 0.6 | 0.8 | 36 | 5
CCOC(=O)c1[nH]c(C)c(C(=O)Nc2cccc(Cl)c2C)c1C | 43 | 0 | 0.8 | 0.6 | 17 | 21
CCCCC(NC(C)=O)c1nc2ccccc2[nH]1 (stereo not given) | -10 | 2 | 0.4 | 1.1 | 64* | 5
CCOc1ccc(S(=O)(=O)N(C)c2ccc(OCC(=O)NCc3ccco3)cc2)cc1 | 100* | 16 | 0.1 | 0 | 86* | 6
CSc1nc(N2CCCC2)c2c(c1C#N)CC(C)(C)OC2 | 29 | -8 | 0.8 | 0.7 | 19 | 24
Cc1ccc(CC(NC(=O)c2ccccc2)C(=O)NC(C)C(=O)O)cc1 (stereo not given) | -3 | 7 | 0.9 | 1 | 7 | 5
CC1Cc2ccccc2N1S(=O)(=O)c1cccc(C(=O)c2nccn2C)c1 (stereo not given) | 44 | -3 | 0.6 | 0.6 | 36 | 21
